Screening results: PubChem, several laboratories
Insulin prom up: MIN6 insulin promoter up-regulation | MIN6 insulin promoter-GFP reporter, high-content imaging; stronger effect = higher value | z-score at 5 µM | 190,000 tested, 0.3% active;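 active = z-score above 3 at 5 µM with at least 500 cells counted in the well; inconclusive = wells under 500 cells, flagged as cytotoxic or low count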
WT yeast gro inh: growth inhibition of WT yeast, mitochondrial fusion screen; mitochondrial fusion phenotypic screen, WT strain; inhibition, % at 10 µM; 190,000 tested, 2.1% active; in the data active = inhibition above about 58%; tested in S. cerevisiae
Lmaj promast: reduces viability of Leishmania major promastigotes; resazurin fluorescence viability; inhibition, % at 10 µM; 200,000 tested, 9% active; in the data active = inhibition above about 50%;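 also: promastigotes grown with compound for 44 hours at 28 °C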
ROMK mod: modulates human ROMK potassium channel activity. 130,000 tested, 2% active. Tet-inducible ROMK, thallium flux fluorescence; actives lie on both sides. B-score at 10 µM. P48048. AID 1918;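 active = signal ratio slope over the read window, or its plate-corrected B-score, at least 3 SD from the plate mean, either direction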;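 also: B-score of the F/F0 ratio slope over 7 to 12 s after thallium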
Insulin prom inh: TRM-6 insulin promoter activity inhibition; inhibition, % at 2 µM; 130,000 tested, 0.9% active; TRM-6 cells (human fetal islet line), insulin promoter-eGFP reporter, imaging; reporter expression induced with tamoxifen;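 active = inhibition above the mean plus 3 SD, with well images judged a real hit on visual review, cut at about 60% in these data, passing the limit was not always enough; inconclusive = inhibition over the cutoff but images rejected on review; inactive = inhibition not above the cutoff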
Cl transport mod: modulates chloride dependent transport by human KCC2; KCC2 cells, thallium flux FluoZin-2 fluorescence; B-score of Tl+ flux slope (higher = more flux/activation; lower = inhibition) at 10 µM; 190,000 tested, 2.2% active;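 active = thallium flux slope and its plate-corrected score both differing from the plate sample mean at a set confidence after two filtering rounds, in either direction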;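 also: slope of fluorescence scaled to starting intensity during 10 to 20 s after thallium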
Target sequence (Q9H2X9 whole entry, looked up): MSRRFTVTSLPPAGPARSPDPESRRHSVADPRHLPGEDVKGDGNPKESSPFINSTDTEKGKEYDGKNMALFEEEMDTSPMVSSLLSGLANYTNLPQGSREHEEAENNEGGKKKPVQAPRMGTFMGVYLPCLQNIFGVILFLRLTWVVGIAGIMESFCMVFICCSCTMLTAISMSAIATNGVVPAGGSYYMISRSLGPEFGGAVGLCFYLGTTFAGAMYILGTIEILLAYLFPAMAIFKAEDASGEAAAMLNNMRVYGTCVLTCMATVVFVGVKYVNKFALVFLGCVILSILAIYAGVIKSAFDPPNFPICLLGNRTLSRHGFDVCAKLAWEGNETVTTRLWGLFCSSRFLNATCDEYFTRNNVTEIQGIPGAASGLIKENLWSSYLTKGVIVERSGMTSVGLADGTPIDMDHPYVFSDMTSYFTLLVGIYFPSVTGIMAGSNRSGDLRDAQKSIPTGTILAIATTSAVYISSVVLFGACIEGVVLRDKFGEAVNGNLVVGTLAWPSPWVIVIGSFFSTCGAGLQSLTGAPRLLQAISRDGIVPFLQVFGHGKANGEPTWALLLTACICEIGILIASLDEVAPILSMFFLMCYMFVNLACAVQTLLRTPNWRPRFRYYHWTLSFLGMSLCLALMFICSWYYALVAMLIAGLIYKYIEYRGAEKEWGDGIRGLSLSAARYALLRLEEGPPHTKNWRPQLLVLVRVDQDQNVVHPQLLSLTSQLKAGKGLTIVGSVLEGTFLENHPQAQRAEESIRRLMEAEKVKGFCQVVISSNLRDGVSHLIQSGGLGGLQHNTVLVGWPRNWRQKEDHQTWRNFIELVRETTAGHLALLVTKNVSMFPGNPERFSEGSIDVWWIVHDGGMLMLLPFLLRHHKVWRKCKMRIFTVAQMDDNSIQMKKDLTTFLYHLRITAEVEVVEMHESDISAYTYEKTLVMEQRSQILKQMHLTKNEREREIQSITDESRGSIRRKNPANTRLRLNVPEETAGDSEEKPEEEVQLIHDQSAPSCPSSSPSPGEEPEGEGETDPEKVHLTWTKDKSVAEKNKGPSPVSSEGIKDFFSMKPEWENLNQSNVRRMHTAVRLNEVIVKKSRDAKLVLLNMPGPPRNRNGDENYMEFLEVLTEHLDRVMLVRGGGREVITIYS
Each line names hits and unclear results; the compound was inactive in the other large screens. This is a sample that favours compounds with a hit; in the whole collection about 12% have one here.

O=C(O)CCc1nn2c3ccccc3n(Cc3ccccc3)c2nc1=O	none (no result: Insulin prom inh, Cl transport mod)
CN1CC(c2ccc(Cl)c(Cl)c2)[C@@]2(COc3ccccc3C2=O)[C@@]12C(=O)Nc1ccccc12 (stereo partly drawn)	Lmaj promast 81 (no result: ROMK mod, Insulin prom inh)
O=C1c2cnccc2CN1Cc1ccccc1	none (no result: ROMK mod)
c1ccc(Cn2c(-c3ccco3)nc3nc4ccccc4nc32)cc1	none (no result: ROMK mod)
COC(=O)CSc1nnc(CNC(=O)c2ccc(OC)cc2OC)n1C	none (no result: Insulin prom inh)
COc1cccc(NC(=O)CN(c2ccc(C)cc2)S(=O)(=O)c2c(C)nn(C)c2C)c1	none (no result: ROMK mod, Insulin prom inh, Cl transport mod)
CCOc1ccc(OCCCCN2CCCC2)cc1	Lmaj promast 99 (no result: Insulin prom up, WT yeast gro inh)
CCCCNC(=O)/C(=C\c1ccc([N+](=O)[O-])o1)NC(=O)c1ccccc1	Lmaj promast 67.2 (no result: Insulin prom inh)
COc1ccc(S(=O)(=O)N2CCOCC2)cc1NC(=O)COC(=O)c1ccc(C)s1	none
CCOc1ccccc1N1CCN(S(=O)(=O)c2ccc3c4c(cccc24)C(=O)N3)CC1	Lmaj promast 74 (no result: ROMK mod)
COc1cc(NS(=O)(=O)c2ccc(NC(=O)CN3C(=O)c4ccccc4C3=O)cc2)nc(OC)n1	none (no result: ROMK mod)
Cc1ccc(NC(=O)CCC(=O)NNS(=O)(=O)c2ccccc2)c(C)c1	none (no result: Insulin prom inh)
O=[N+]([O-])c1ccc(N2CCOCC2)cc1O	none (no result: WT yeast gro inh, Lmaj promast, ROMK mod, Insulin prom inh, Cl transport mod)
CC(=O)Nc1ccc(N=Nc2c(C)[nH]n(C(N)=S)c2=O)cc1	none
COc1ccc(Sc2nnc(Cc3ccccc3)c3ccccc23)cc1	Lmaj promast 85 (no result: ROMK mod)
CCOC(=O)C1CCCN(C(=O)c2sc3nc(-c4ccc(OC)cc4)cn3c2C)C1 (stereo not drawn)	Lmaj promast 99.8 (no result: Insulin prom up)
COc1cc2c(cc1NC(=S)Nc1cccc3ccccc13)oc1ccccc12	WT yeast gro inh 69.0, ROMK mod 1.44
CCCN(Cc1cc2ccc(C)cc2[nH]c1=O)C(=O)c1ccccn1	none (no result: Insulin prom up, ROMK mod, Insulin prom inh)
C=CCc1c(C)nc(C)nc1N/N=C/c1ccccc1O	Lmaj promast 99 (no result: ROMK mod)
CN(C)CCNc1oc(COc2ccc(-c3ccccc3)cc2)nc1C#N	Lmaj promast 66.0 (no result: ROMK mod)
CC1(C)CC(N2CCOCC2)=CC(=[N+]2CCOCC2)C1	none
Cc1ccccc1OCCn1cc(C(=S)N2CCCC2)c2ccccc21	none (no result: Insulin prom up, WT yeast gro inh, ROMK mod, Cl transport mod)
COc1ccc(Cn2ccc(=O)c(Cc3c(Cl)cccc3Cl)c2C)cc1	none (no result: ROMK mod, Cl transport mod)
O=C(NCc1csc(-c2ccccc2)n1)c1ccco1	none (no result: ROMK mod, Insulin prom inh)
COc1ccc(C(=O)/C=C/C(=O)N(Cc2ccccc2)C(C(=O)NC2CCCCC2)c2ccncc2)c(O)c1 (stereo not drawn)	Lmaj promast 93
CCCCCCCCCSc1n[nH]c(N)n1	none (no result: Insulin prom up, ROMK mod)
CN(C)c1ccc(C(=O)/C=C/c2ccco2)cc1	none (no result: Insulin prom up, ROMK mod)
CC(=O)Oc1ccc(-c2csc(Nc3ccc(S(N)(=O)=O)cc3)n2)cc1	Lmaj promast 55 (no result: Insulin prom inh)
O=C(N/N=C/c1cc([N+](=O)[O-])ccc1O)C1CCCCC1	Lmaj promast 97 (no result: ROMK mod)
Cc1c(N=C2NC(=O)/C(=C/c3ccc(O)cc3)S2)c(=O)n(-c2ccccc2)n1C	none
Cc1cc(C2=NNC(=NC3CC3)SC2)c(C)n1-c1c(C)n(C)n(-c2ccccc2)c1=O	none
C=CS(=O)(=O)c1sc(Cl)c(N2CCOCC2)c1[N+](=O)[O-]	ROMK mod -8.6, Cl transport mod -3.6 (no result: Insulin prom inh)
Brc1ccc(OCc2ccccc2)c(CNCc2ccncc2)c1	Lmaj promast 93.7 (no result: ROMK mod, Cl transport mod)
COc1ccc(NC(=S)N(CCc2ccc(OC)c(OC)c2)Cc2ccccn2)cc1	none (no result: Insulin prom inh)
O=C1CN(CC(=O)N2CCCCC2)c2ccccc2O1	Lmaj promast 98 (no result: ROMK mod, Insulin prom inh)
CN(Cc1ccccc1)C(=O)N1CCOCC1	none (no result: WT yeast gro inh, Lmaj promast, ROMK mod, Insulin prom inh)
CCCn1c(N)c(C(=O)CSc2nc(C)cs2)c(=O)[nH]c1=O	Insulin prom inh 76.9 (no result: ROMK mod, Cl transport mod)
O=C(CNC(=O)c1ccccc1Cl)N/N=C/c1ccc([N+](=O)[O-])s1	Lmaj promast 99.1 (no result: ROMK mod, Insulin prom inh)
COCc1ccc(CN2CCCC(CO)(Cc3cccc(Cl)c3)C2)o1 (stereo not drawn)	none
Cc1cc(C(=O)NC(=S)Nc2cccc(NC(=O)C(C)C)c2)ccc1[N+](=O)[O-]	Lmaj promast 82 (no result: ROMK mod)
CCCCCc1ccc(S(=O)(=O)NCCc2ccncc2)cc1	Lmaj promast 77.8 (no result: Cl transport mod)
Cc1csc(NC(=O)CSc2nnc(-c3ccccc3)o2)n1	none (no result: ROMK mod)
O=C(OCc1cnc(Cl)s1)c1cccs1	none
CCN1CCCC(OC(=O)c2cc(-c3ccc(C)cc3)nc3ccccc23)C1 (stereo not drawn)	Lmaj promast 83.9 (no result: Insulin prom inh)
CCCn1c(N2CCN(CC(=O)Nc3ccc4c(c3)OCCO4)CC2)nc2ccccc21	Lmaj promast 79.2 (no result: Insulin prom up)
NC(=O)c1ccsc1NC(=O)COC(=O)Cc1ccsc1	none
CC(C)N1CC=C2C(C#N)=C(N)C(C#N)(C#N)[C@H](c3ccoc3)[C@H]2C1	none (no result: Insulin prom up, ROMK mod)
Oc1c(C(c2cccs2)N2CCN(c3ccccc3)CC2)ccc2cccnc12 (stereo not drawn)	Insulin prom up inconclusive, Lmaj promast 83.8
Cc1ccc(-n2nnnc2SC(C(=O)c2c[nH]c3ccccc23)c2ccccc2)cc1 (stereo not drawn)	none (no result: ROMK mod, Insulin prom inh)
COc1ccc(O)c(C(=O)CC(=O)c2ccccc2)c1	Cl transport mod 22 (no result: ROMK mod, Insulin prom inh)
CCOC(=O)c1cc(-c2ccc(OC)cc2)n(CCC(=O)NC2CCN(Cc3ccccc3)CC2)c1C	Lmaj promast 84
BrC(=C\c1ccccc1)/C=N/N1CCN(Cc2ccccc2)CC1	Lmaj promast 53 (no result: ROMK mod, Cl transport mod)
O=[N+]([O-])c1ccc(O)c(/C=N/Nc2ccc(Cl)nn2)c1	Insulin prom up inconclusive, Lmaj promast 100 (no result: Insulin prom inh)
Fc1ccc(C2=NN(c3ccccc3)C(c3ccco3)C2)cc1 (stereo not drawn)	none (no result: Insulin prom inh)
CCOc1ccc(C2SCC(=O)N2c2c(C)n(C)n(-c3ccccc3)c2=O)cc1 (stereo not drawn)	none (no result: Cl transport mod)
COc1ccc(CC(=O)NCc2nc(-c3ccccc3)no2)cc1	none (no result: Insulin prom inh)
CCN(CC)CCn1c(NCc2nc3ccccc3n2Cc2ccccc2)nc2ccccc21	Lmaj promast 100.1
CCOC(=O)c1ccc(NC(=O)COc2ccccc2CNCCc2ccccc2)cc1	Lmaj promast 101 (no result: Insulin prom inh)
Cn1c(=O)c2c(ncn2Cc2cccc(Cl)c2)n(C)c1=O	none (no result: Insulin prom up, Insulin prom inh)
COc1nc(N/N=C/c2cc3c(cc2Br)OCO3)nc(N2CCOCC2)n1	none (no result: Insulin prom inh)
O=C(N1CCOCC1)C(F)(F)C(F)(F)C(F)(F)C(F)(F)C(=O)N1CCOCC1	none (no result: ROMK mod, Insulin prom inh)
COc1ccc(C(c2c(O)ccc3ccccc23)N2CCOCC2)c(OC)c1 (stereo not drawn)	Lmaj promast 60 (no result: Insulin prom inh, Cl transport mod)
CCCCCn1nc(C)c(/C=N/NC(=O)c2ccoc2C)c1C	Insulin prom inh 93 (no result: Insulin prom up, ROMK mod, Cl transport mod)
CC1CC(C)CN(CC(C)(C)NS(=O)(=O)c2ccc(Cl)cc2)C1 (stereo not drawn)	Lmaj promast 95 (no result: ROMK mod)
CC(C)(C)[C@H]1C=C(C(=O)N2CCN(Cc3ccccc3)CC2)O[C@@H](OCCCCO)C1	none (no result: ROMK mod, Insulin prom inh)
COc1ccc(/C=C/C2=CCN(Cc3ccc(OC)cc3)CC2)cc1	Lmaj promast 91 (no result: ROMK mod)
COc1ccc(CN2C(=O)CCC(C(=O)O)C2c2ccccc2)cc1 (stereo not drawn)	none (no result: Insulin prom inh)
Cc1ccc(C(=O)NNC2=NC(C)(C)Cc3ccccc32)cc1	none (no result: WT yeast gro inh, Lmaj promast, ROMK mod, Insulin prom inh)
CCCCc1nc2ccccc2c(N)c1CCC (tested in a mixture with another compound)	Lmaj promast 95 (no result: ROMK mod)
Cn1nnc(NC(=S)NC(=O)/C=C/c2ccco2)n1	none (no result: Insulin prom up, WT yeast gro inh, Lmaj promast, Insulin prom inh)
CC12CCC(C/C1=N/NC(=O)COc1ccccc1Cl)C2(C)C (stereo not drawn)	none (no result: ROMK mod)
Clc1ccc(Cn2c(CN3CCCC3)nc3ccccc32)cc1	Lmaj promast 99.6 (no result: Insulin prom up, ROMK mod)
c1ccc(C2Nc3ccccc3-c3nc4ccccc4n32)cc1 (stereo not drawn)	Lmaj promast 68.9
CCNC(=S)N1CCN(C(=O)C(Cc2ccccc2)NC(C)=O)CC1 (stereo not drawn)	none (no result: Insulin prom up, Insulin prom inh)
Cc1ccc(S(=O)(=O)c2c(N)n(CCCN(C)C)c3nc4ccccc4nc23)cc1	none (no result: WT yeast gro inh, Lmaj promast, ROMK mod, Insulin prom inh)
